Data: PubChem BioAssay (EPA / NIEHS)
Records with an inconclusive call do not appear. Active and inactive are the calls of the source. How the source made its calls, unless noted: active means hit-call score of the fitted dose curve at least 0.9, where 1 is the maximum; inconclusive means response in the unintended direction; inactive means score below 0.9.

System: not listed separately
Experiment: TOX21_TRB_BLA_Antagonist_Followup_viability: Viability Assessment in the Tox21 Thyroid Hormone Receptor beta Antagonism Beta-lactamase (BLA) Follow-Up Assay (AID 2283961)
Procedure, shortened: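 HEK293T cells with GAL4-human TRβ LBD and UAS-bla reporter, 3,000 cells/well in 2% charcoal-stripped FBS medium; 11-point concentrations in triplicate, 18 h at 37C. Viability from ATP by CellTiter-Glo luminescence, 30 min RT, same plates.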

SMILES	AC50	outcome
Oc1ccc(Cl)cc1Cc1cc(Cl)ccc1O	23.5 µM (active)	
COc1ccc(C(Cl)=C(c2ccc(OC)cc2)c2ccc(OC)cc2)cc1		inactive
N=c1ccn2c(n1)O[C@H]1[C@H](O)[C@@H](CO)O[C@H]12		inactive

Molecular target: THRB (gene 7068) (UniProt P10828)
Sequence (P10828 whole entry, looked up): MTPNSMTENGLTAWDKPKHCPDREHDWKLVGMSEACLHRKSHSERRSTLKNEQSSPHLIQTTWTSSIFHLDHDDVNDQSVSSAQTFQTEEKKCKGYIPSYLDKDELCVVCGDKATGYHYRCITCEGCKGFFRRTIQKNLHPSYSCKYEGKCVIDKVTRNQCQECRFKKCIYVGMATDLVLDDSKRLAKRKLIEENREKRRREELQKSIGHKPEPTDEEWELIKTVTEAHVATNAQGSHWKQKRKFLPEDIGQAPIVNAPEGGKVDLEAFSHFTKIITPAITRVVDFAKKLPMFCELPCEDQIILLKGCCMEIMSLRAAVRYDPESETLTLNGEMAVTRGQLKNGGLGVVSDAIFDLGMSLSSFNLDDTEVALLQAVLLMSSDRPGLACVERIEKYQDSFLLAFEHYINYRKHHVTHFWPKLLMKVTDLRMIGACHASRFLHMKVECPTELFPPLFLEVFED
Experiment: TOX21_TRB_COA_Agonist_Followup_ratio: Tox21 Thyroid Hormone Receptor beta Agonism through Coactivator Recruitment Follow-Up Assay, Ratio (AID 2283963; active means hit-call score of the fitted dose curve at least 0.9, where 1 is the maximum; inactive means score below 0.9)
Procedure, shortened: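 Cell-free TR-FRET coactivator recruitment: GST-tagged TRβ LBD (5.0 nM) with 0.10% BSA incubated with compound, then fluorescein-SRC-2 peptide (200 nM) and Tb-anti-GST antibody (2 nM) added. 520:495 nm ratio normalized to DMSO (0%) and T3 (100%).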

SMILES	outcome
CCCCCCC(O)CO (stereo unspecified)	inactive
NC(CO)(CO)CO	inactive
C[Si](C)O[Si](C)(C)O[Si](C)(C)O[Si](C)C	inactive

Molecular target: THRB (gene 7068) (UniProt P10828)
Experiment: TOX21_TRB_COA_Antagonist_Followup_ratio: Tox21 Thyroid Hormone Receptor beta Antagonism through Coactivator Recruitment Follow-Up Assay, Ratio (AID 2283967)
Procedure, shortened: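 Test compound was incubated with 5.0 nM GST-TRβ LBD in 0.10% BSA. Then 200 nM fluorescein-SRC-2 peptide and 2 nM terbium anti-GST antibody were added. TR-FRET (520:495 nm) was measured and normalized to DMSO and T3 controls.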

SMILES	outcome	AC50
Cc1oncc1C(=O)Nc1ccc(C(F)(F)F)cc1	inactive	
c1cc(N(CC2CO2)CC2CO2)ccc1OCC1CO1 (stereo unspecified)	inactive	
COCc1c(C(C)C)nc(C(C)C)c(/C=C/[C@@H](O)C[C@@H](O)CC(=O)O)c1-c1ccc(F)cc1	inactive	
Oc1ccc(Cl)cc1Cc1cc(Cl)ccc1O		38.3 µM (active)
N=c1ccn2c(n1)O[C@H]1[C@H](O)[C@@H](CO)O[C@H]12	inactive	

Molecular target: Retinoic acid receptor RXR-alpha (Homo sapiens) (UniProt P19793)
Sequence (P19793 whole entry, looked up): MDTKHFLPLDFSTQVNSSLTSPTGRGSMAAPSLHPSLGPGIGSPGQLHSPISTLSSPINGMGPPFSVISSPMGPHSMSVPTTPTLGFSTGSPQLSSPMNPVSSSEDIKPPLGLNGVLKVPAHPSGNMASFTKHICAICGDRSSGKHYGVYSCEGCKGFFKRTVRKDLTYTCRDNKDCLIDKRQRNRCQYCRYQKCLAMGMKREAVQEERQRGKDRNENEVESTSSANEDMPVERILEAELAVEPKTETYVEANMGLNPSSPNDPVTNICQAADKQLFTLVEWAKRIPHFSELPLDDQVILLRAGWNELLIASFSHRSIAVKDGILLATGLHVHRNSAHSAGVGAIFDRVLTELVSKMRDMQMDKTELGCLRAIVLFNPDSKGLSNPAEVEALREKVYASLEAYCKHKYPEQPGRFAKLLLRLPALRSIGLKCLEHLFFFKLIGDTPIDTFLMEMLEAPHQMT
Experiment: TOX21_TR_RXR_BLA_Agonist_Followup_ratio: Tox21 Thyroid Hormone Receptor beta Retinoid X Receptor alpha (RXRa) Agonism Beta-lactamase (BLA) Follow-Up Assay, Ratio (AID 2283968)
Procedure, shortened: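 This follow-up tests whether responses seen in the TR GH3 luciferase agonist screen are specific, using a GAL4-driven beta-lactamase reporter for RXRa in HEK293T cells. Compound exposure lasts 16 h; signal is the cleaved/uncleaved substrate ratio.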

SMILES	outcome
CCCCCCC(O)CO (stereo unspecified)	inactive
NC(CO)(CO)CO	inactive
C[Si](C)O[Si](C)(C)O[Si](C)(C)O[Si](C)C	inactive

System: not listed separately
Experiment: TOX21_TR_RXR_BLA_Agonist_Followup_viability: Viability Assessment in the Tox21 Thyroid Hormone Receptor beta Retinoid X Receptor alpha (RXRa) Agonism Beta-lactamase (BLA) Follow-Up Assay (AID 2283970)
Procedure, shortened: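 In qHTS format, RXRa-bla HEK293T cells (2,500/well) received compound for 16h. ATP content was then measured with CellTiter-Glo, and responses were fitted bidirectionally relative to DMSO controls.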

SMILES	outcome
CCCCCCC(O)CO (stereo unspecified)	inactive
NC(CO)(CO)CO	inactive
C[Si](C)O[Si](C)(C)O[Si](C)(C)O[Si](C)C	inactive

Molecular target: Retinoic acid receptor RXR-alpha (Homo sapiens) (UniProt P19793)
Experiment: TOX21_TR_RXR_BLA_Antagonist_Followup_ratio: Tox21 Thyroid Hormone Receptor beta Retinoid X Receptor alpha (RXRa) Antagonism Beta-lactamase (BLA) Follow-Up Assay, Ratio (AID 2283972)
Procedure, shortened: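 RXRa-UAS-bla HEK293T cells, 2,500/well in phenol red-free DMEM with 2% charcoal-stripped FBS, 5 h attachment, then compounds (11 concentrations, triplicate) for 16 h at 37C; FRET-B/GCCF4-AM substrate 2 h RT; 460:530 nm ratio, loss of signal vs DMSO.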

SMILES	outcome	AC50
Cc1oncc1C(=O)Nc1ccc(C(F)(F)F)cc1	inactive	
Oc1ccc(Cl)cc1Cc1cc(Cl)ccc1O		38.3 µM (active)
COc1ccc(C(Cl)=C(c2ccc(OC)cc2)c2ccc(OC)cc2)cc1	inactive	

System: not listed separately
Experiment: TOX21_TR_RXR_BLA_Antagonist_Followup_viability: Viability Assessment in the Tox21 Thyroid Hormone Receptor beta Retinoid X Receptor alpha (RXRa) Antagonism Beta-lactamase (BLA) Follow-Up Assay (AID 2283979)
Procedure, shortened: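 Follow-up compounds (11 concentrations, triplicate) were incubated 16 h at 37C/5% CO2 with HEK293T RXRa-bla cells seeded at 2,500/well in charcoal-stripped-serum medium. ATP content by CellTiter-Glo luminescence gave viability; curves fitted in both directions against DMSO.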

SMILES	outcome	AC50
Cc1oncc1C(=O)Nc1ccc(C(F)(F)F)cc1	inactive	
c1cc(N(CC2CO2)CC2CO2)ccc1OCC1CO1 (stereo unspecified)	inactive	
COCc1c(C(C)C)nc(C(C)C)c(/C=C/[C@@H](O)C[C@@H](O)CC(=O)O)c1-c1ccc(F)cc1	inactive	
Oc1ccc(Cl)cc1Cc1cc(Cl)ccc1O		5.34 µM (active)
COc1ccc(C(Cl)=C(c2ccc(OC)cc2)c2ccc(OC)cc2)cc1	inactive	
N=c1ccn2c(n1)O[C@H]1[C@H](O)[C@@H](CO)O[C@H]12	inactive	

System: DIO1 (gene 1733)
Experiment: CCTE_GLTED_hDIO1: CCTE's human Deiodinase 1 (DIO1) Inhibition Assay, Great Lakes Toxicology and Ecology Division (GLTED) Lab (AID 2283987);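 further: isolated human DIO1 enzyme in a cell-free setup rather than cells; enzyme activity read as free iodide liberated from substrate via Sandell-Kolthoff colorimetry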
Procedure, shortened: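 Cell-free human DIO1 enzyme incubated 3 h with test chemical; iodide freed from substrate then measured by Sandell-Kolthoff absorbance. Run in triplicate; loss of signal relative to DMSO taken as inhibition.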

SMILES	AC50
CCCCCCCC[N+](C)(CCCCCCCC)CCCCCCCC	70.8 µM (active)
CCCCC/C=C\C/C=C\CCCCCCCC(=O)OC	21 µM (active)
CC/C=C\C/C=C\C/C=C\CCCCCCCC(=O)O	20.6 µM (active)
CCCCCCCCCCCCCOP(=O)(O)O	91 µM (active)
Oc1ccc(Cl)cc1Cc1cc(Cl)ccc1O	99.8 µM (active)
